# Test system: DYRK1A
# Conditions: concentration: 1 μM, replicates: in singlicate; n = 1
# 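Note: KINOMEscan kinase panel screen.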
row,Compound,%Inh [%]
1,CN1C(=O)C(Nc2ccccc2)=C(c2ccccc2)C1=O [SB-300079],0
2,CCC(=O)c1c(-c2ccccc2)c2cc(Cl)ccc2c(=O)n1Cc1ccc(C(=O)O)cc1,0
3,COc1cc(Nc2nccc(N3CCC(NC(=O)C(C)c4ccc(Cl)cc4)C3)n2)cc(OC)c1OC (stereo not drawn) [GSK1379757],9
4,O=C(NCc1cccs1)c1cc(C(=O)c2c(Cl)cccc2Cl)c[nH]1 [GW823670],0
5,Cl.c1ccc(Cn2cnc3cc(Nc4ncnc5ccccc45)ccc32)cc1 [GW272142],17
6,COc1cc2ncn(-c3cc(OCc4ccc(S(C)(=O)=O)cc4)c(C(N)=O)s3)c2cc1OC [GW869979],22
7,CCS(=O)c1ccc(-c2coc3ccc(-c4nnc(C)o4)cc23)cc1 (stereo not drawn),0
8,O=C(Nc1n[nH]c2nc(-c3ccccc3)c(Br)cc12)C1CC1 [SB-708998],8
9,Cl.NS(=O)(=O)c1cccc(Nc2cc(-c3ccc(F)cc3)n[nH]2)c1 [GW824645],0
10,COC(=O)c1c(-c2ccccc2)c2cc(Br)ccc2c(=O)n1Cc1ccc(NC(=O)CCC(=O)O)cc1,9
11,CCCNC(=O)Nc1ccc(Oc2ncnc3ccn(C)c23)cc1,16
12,FC(F)(F)c1ccc(-c2ncn(CCCN3CCOCC3)c2-c2ccncc2)cc1 [SB-217780],6
13,Cc1c(Cn2c(C)nn3c(=O)cc(N4CCO[C@H](C)C4)nc23)cccc1C(F)(F)F [GSK2373690],19
14,COc1cccc(-n2cnc3c(N)ncnc32)c1 [SKF-97416],12
15,Nc1nc(N)c2nc(-c3ccccc3)[nH]c2n1 [SKF-12778],34
16,COc1ccc(CNC(=O)NC2CCN(c3ccnc(Nc4ccc(F)cc4)n3)C2)cc1 (stereo not drawn) [GSK1379706],0
17,COc1cccc(C2=C(N(C)c3ccccc3)C(=O)NC2=O)c1 [SB-334865],4
18,COc1ccc(-c2cc3c(C)nc(N)nc3n([C@H]3CC[C@H](OCCO)CC3)c2=O)cn1,0

row,Compound,%Inh [%]
1,Nc1ncnc2c1ncn2-c1cccc2ccccc12 [SKF-97184],0
2,Cc1ccc(-c2ccc3c(ccc4sc5c(c43)NC[C@@H](C)N=C5N(C)C)n2)cn1,0
3,COc1cccc(C2=C(Nc3cccc(C(=O)O)c3)C(=O)NC2=O)c1 [SB-390770],14
4,Cc1nc(N(C)[C@H]2CN(C(=O)CC#N)CC[C@H]2C)c2cc[nH]c2n1,0
5,CN(C)c1cc(-c2ccc3c(N)n[nH]c3c2)nc(N)n1 [GSK2219329],9
6,COc1ccc(-c2cc3c(C)nc(N)nc3n([C@H]3CC[C@H](O)CC3)c2=O)cn1,0
7,OCCCNc1nccc(-c2c(-c3cccc(C(F)(F)F)c3)nn3cc(C(F)(F)F)ccc23)n1 [GW630813],26
8,O=C(Nc1n[nH]c2cc(-c3ccccc3F)ccc12)C1CC1 [SB-733371],4
9,Nc1nc(-c2ccccc2F)c(-c2ccnc3ccccc23)s1 [GW560459],9
10,Cn1c(=O)c(F)c(Nc2ccc(I)cc2F)c2c(=O)n(OC[C@H](O)CO)cnc21,0
11,Cc1cc(Nc2nc(-c3cccc(C)n3)nc3ccccc23)ccn1 [GW872411],0
12,COc1cc2nccc(Nc3ccc(OCc4ccc(NC(C)=O)cc4)cc3)c2cc1OC.Cl [GW440135],15
13,Cc1nnc(-c2ccc(C)c(-c3ccc(C(=O)O)cc3)c2)o1 [GW608005],20
14,CCS(=O)(=O)c1ccc(OC)c(Nc2ncc(-c3ccc(F)cc3)o2)c1.Cl [GW591947],12
15,CCc1ccc(-c2ccc3c(c2)-c2nn(C)cc2S(=O)(=O)N3C)cc1,0
16,CCC(=O)c1c(-c2ccccc2)c2cc(Cl)ccc2c(=O)n1Cc1cc(S(C)(=O)=O)n(CCC(C)(C)O)n1,27
17,C[C@@H]1CC[C@H](C(=O)NC2CCCCC2)CN1c1cc(-c2ccc3c(N)n[nH]c3c2)nc(N)n1 [GSK2291363],23
18,O=c1cc(N2CCOCC2)nc2n(Cc3ccc(F)c(Cl)c3)ccn12 [GSK2297099],12

# Test system: DYRK1B
# Conditions: concentration: 1 μM, replicates: in singlicate; n = 1
row,Compound,%Inh [%]
1,CN1C(=O)C(Nc2ccccc2)=C(c2ccccc2)C1=O [SB-300079],17
2,CCC(=O)c1c(-c2ccccc2)c2cc(Cl)ccc2c(=O)n1Cc1ccc(C(=O)O)cc1,39
3,COc1cc(Nc2nccc(N3CCC(NC(=O)C(C)c4ccc(Cl)cc4)C3)n2)cc(OC)c1OC (stereo not drawn) [GSK1379757],0
4,O=C(NCc1cccs1)c1cc(C(=O)c2c(Cl)cccc2Cl)c[nH]1 [GW823670],16
5,Cl.c1ccc(Cn2cnc3cc(Nc4ncnc5ccccc45)ccc32)cc1 [GW272142],2
6,COc1cc2ncn(-c3cc(OCc4ccc(S(C)(=O)=O)cc4)c(C(N)=O)s3)c2cc1OC [GW869979],20
7,CCS(=O)c1ccc(-c2coc3ccc(-c4nnc(C)o4)cc23)cc1 (stereo not drawn),7
8,O=C(Nc1n[nH]c2nc(-c3ccccc3)c(Br)cc12)C1CC1 [SB-708998],0
9,Cl.NS(=O)(=O)c1cccc(Nc2cc(-c3ccc(F)cc3)n[nH]2)c1 [GW824645],0
10,COC(=O)c1c(-c2ccccc2)c2cc(Br)ccc2c(=O)n1Cc1ccc(NC(=O)CCC(=O)O)cc1,48
11,CCCNC(=O)Nc1ccc(Oc2ncnc3ccn(C)c23)cc1,68
12,FC(F)(F)c1ccc(-c2ncn(CCCN3CCOCC3)c2-c2ccncc2)cc1 [SB-217780],0
13,Cc1c(Cn2c(C)nn3c(=O)cc(N4CCO[C@H](C)C4)nc23)cccc1C(F)(F)F [GSK2373690],20
14,COc1cccc(-n2cnc3c(N)ncnc32)c1 [SKF-97416],2
15,Nc1nc(N)c2nc(-c3ccccc3)[nH]c2n1 [SKF-12778],13
16,COc1ccc(CNC(=O)NC2CCN(c3ccnc(Nc4ccc(F)cc4)n3)C2)cc1 (stereo not drawn) [GSK1379706],0
17,COc1cccc(C2=C(N(C)c3ccccc3)C(=O)NC2=O)c1 [SB-334865],0
18,COc1ccc(-c2cc3c(C)nc(N)nc3n([C@H]3CC[C@H](OCCO)CC3)c2=O)cn1,0

row,Compound,%Inh [%]
1,Nc1ncnc2c1ncn2-c1cccc2ccccc12 [SKF-97184],30
2,Cc1ccc(-c2ccc3c(ccc4sc5c(c43)NC[C@@H](C)N=C5N(C)C)n2)cn1,0
3,COc1cccc(C2=C(Nc3cccc(C(=O)O)c3)C(=O)NC2=O)c1 [SB-390770],0
4,Cc1nc(N(C)[C@H]2CN(C(=O)CC#N)CC[C@H]2C)c2cc[nH]c2n1,0
5,CN(C)c1cc(-c2ccc3c(N)n[nH]c3c2)nc(N)n1 [GSK2219329],5
6,COc1ccc(-c2cc3c(C)nc(N)nc3n([C@H]3CC[C@H](O)CC3)c2=O)cn1,4
7,OCCCNc1nccc(-c2c(-c3cccc(C(F)(F)F)c3)nn3cc(C(F)(F)F)ccc23)n1 [GW630813],0
8,O=C(Nc1n[nH]c2cc(-c3ccccc3F)ccc12)C1CC1 [SB-733371],0
9,Nc1nc(-c2ccccc2F)c(-c2ccnc3ccccc23)s1 [GW560459],4
10,Cn1c(=O)c(F)c(Nc2ccc(I)cc2F)c2c(=O)n(OC[C@H](O)CO)cnc21,0
11,Cc1cc(Nc2nc(-c3cccc(C)n3)nc3ccccc23)ccn1 [GW872411],2
12,COc1cc2nccc(Nc3ccc(OCc4ccc(NC(C)=O)cc4)cc3)c2cc1OC.Cl [GW440135],1
13,Cc1nnc(-c2ccc(C)c(-c3ccc(C(=O)O)cc3)c2)o1 [GW608005],0
14,CCS(=O)(=O)c1ccc(OC)c(Nc2ncc(-c3ccc(F)cc3)o2)c1.Cl [GW591947],0
15,CCc1ccc(-c2ccc3c(c2)-c2nn(C)cc2S(=O)(=O)N3C)cc1,0
16,CCC(=O)c1c(-c2ccccc2)c2cc(Cl)ccc2c(=O)n1Cc1cc(S(C)(=O)=O)n(CCC(C)(C)O)n1,11
17,C[C@@H]1CC[C@H](C(=O)NC2CCCCC2)CN1c1cc(-c2ccc3c(N)n[nH]c3c2)nc(N)n1 [GSK2291363],6
18,O=c1cc(N2CCOCC2)nc2n(Cc3ccc(F)c(Cl)c3)ccn12 [GSK2297099],39

# — publication PMC5540273 (PLoS ONE, 2017)
